About 83,000 compounds went through this panel and 20% of them were active in at least one assay; those are over-represented in the sample as a whole.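 Growth was measured after 48 h exposure to one concentration of compound in 96-well plates. Values under 10 count as active.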 Calls of active or inactive are those of the source.
System: NCI-H522 lung
Experiment: NCI-60 one-dose screen, 48 h (100 = growth as untreated, 0 = no growth, -100 = all killed)
Conditions: 10 µM unless noted

Question: `NC1C2CCC1CN(c1cnc(C(=O)Nc3cc(F)cc4cccnc34)cn1)C2` (centres undefined) was tested. Which growth did it give?
Answer: The growth was 72.3% (inactive).

Question: Which growth does the source give for `COc1ccc2c(c1)c(-c1nnc(N)nc1-c1c[nH]c3ccc(F)cc13)cn2C` here?
Answer: The growth was 27.2% (inactive).

Question: For `COc1ccc([C@H]2C(=O)N(c3cc(OC)c(OC)c(OC)c3)[C@@H]2c2ccc(OC)c(O)c2)cc1`, which growth is on record?
Answer: The growth was -49.2% (active).

Question: With `CCOC(=O)c1cnc2c(-c3ccc(Cl)c(Cl)c3)cnn2c1` as the molecule, how does the growth read?
Answer: Its growth is 66.9% (inactive).

Question: With `Oc1[nH]c2ccc(Cl)cc2c1N=Nc1nc(N=Nc2c(O)[nH]c3ccc(Cl)cc23)nc(N2CCOCC2)n1` as the molecule, how does the growth read?
Answer: Its growth is 5.09% (active).

Question: `CCC1=Cc2c(OC)cccc2OC12C=Cc1c(OC)cccc1O2` (centres undefined) was tested. Which growth did it give?
Answer: The growth was 14.4% (inactive).

Question: For `CCCC/C(=C\c1ccc(O)c(O)c1)C(=O)NC(Cc1ccccc1)C(=O)C(=O)NCCc1ccc(OC)cc1` (centres undefined), which growth is on record?
Answer: Its growth is 87.7% (inactive).

Question: `CC/C(=C(/c1ccc(Cl)cc1)c1ccc(OCCN)cc1)c1ccccc1` was tested. Which growth did it give?
Answer: Its growth is 98.1% (inactive).

Question: `Cc1ccc(S(=O)(=O)c2nc(-c3ccc(F)cc3)oc2S(C)(=O)=O)cc1` was tested. Which growth did it give?
Answer: Its growth is 61% (inactive).

System: A549/ATCC NSCLC
Experiment: as above
Conditions: 10 µM unless noted

Question: `COc1ccc(C2C(C#N)=C(/N=C/c3ccc(Cl)cc3)Oc3c2sc2c(C)cccc32)cc1` (centres undefined) was tested. Which growth did it give?
Answer: The growth was 34.2% (inactive).

Question: For `CN1CC[C@@H]2[C@@]3(C)CC[C@H](O)C(C)(C)[C@@H]3CC[C@@]2(C)[C@]2(C)CC[C@@]3(CO)CCC(C)(C)C[C@@H]3C12` (some centres undefined), which growth is on record?
Answer: The growth was 86% (inactive).

Question: `Clc1ccc2c(N/N=C/c3c[nH]c4ccccc34)ccnc2c1` was tested. Which growth did it give?
Answer: Its growth is -24.3% (active).

Question: Which growth does the source give for `O=c1c2cc(-c3ccc(F)cc3F)ccc2n(Nc2ccccc2)c(=O)n1-c1cccc(C(F)(F)F)c1` here?
Answer: Its growth is 10.5% (inactive).

Question: How did the growth turn out when `NC1[C@H]2CN(c3cnc(C(=O)Nc4cc(F)cc5cccnc45)cn3)C[C@@H]12` (some centres undefined) was run?
Answer: The growth was 92.1% (inactive).

Question: With `CCOC(=O)c1cccc(NC2=C(Cl)C(=O)c3nc(C)ccc3C2=O)c1` as the molecule, how does the growth read?
Answer: Its growth is 101% (inactive).

Question: With `O=C(CSc1nnc(-c2cccs2)n1-c1ccccc1)Nc1ccccc1` as the molecule, how does the growth read?
Answer: Its growth is 87.7% (inactive).

Question: With `CCc1cc2c(cc1Cl)nc1c(=O)[nH]c(=O)nc-1n2CCOCC(C)C` as the molecule, how does the growth read?
Answer: The growth was 67.1% (inactive).

Question: For `Cc1csc(/N=C(N)/N=C(\N)c2cccc(C#N)c2)n1`, which growth is on record?
Answer: Its growth is 71.9% (inactive).

Question: With `Clc1ccc(CSc2nnc(-c3ccc(Cl)cc3)n2-c2ccccc2)cc1` as the molecule, how does the growth read?
Answer: The growth was 80.3% (inactive).

Question: For `C#Cc1nc(C(=O)NCCCCCCC(=O)NO)cs1`, which growth is on record?
Answer: The growth was 10.2% (inactive).

Question: `CCCNNC(=O)c1ccc(-c2ccc(NC(=O)CCCCCCC(=O)N[C@H](C(=O)N3C[C@H](O)C[C@H]3C(=O)N[C@@H](C)c3ccc(-c4scnc4C)cc3)C(C)(C)C)cc2)cc1` was tested. Which growth did it give?
Answer: The growth was 72.4% (inactive).

Question: With `CN1CCN(c2ccc(Nc3nc(NCCNC(=O)c4ccccc4)c4sccc4n3)cc2)CC1` as the molecule, how does the growth read?
Answer: Its growth is 67.4% (inactive).

Question: With `COc1cc2c3c(cc4c5c(ccc4c3c1OC)OCO5)N(CCN(C)C)C2=O` as the molecule, how does the growth read?
Answer: Its growth is 0.384% (active).

Question: How did the growth turn out when `N#Cc1c(-c2cccs2)cc(-c2cnccn2)nc1SCC(=O)N/N=C/c1ccc(Cl)cc1` was run?
Answer: Its growth is 94.6% (inactive).

Question: For `COC(=O)c1cccc(NC2=CC(=O)C(C)=C(C)C2=O)c1`, which growth is on record?
Answer: The growth was 109% (inactive).

Question: Which growth does the source give for `C#Cc1nc(/C=C/CCCCCCC(=O)NO)cs1` here?
Answer: The growth was 61.6% (inactive).

Question: How did the growth turn out when `CC(=O)Nc1nc(C)c(-c2csc(Nc3ccccc3)n2)s1` was run?
Answer: Its growth is 44.3% (inactive).

Question: For `CC1=C(C)C(=O)C(Nc2ccc3c(c2)OCO3)=C(Br)C1=O`, which growth is on record?
Answer: The growth was 102% (inactive).

Question: For `N#Cc1cccc(-c2cc(-c3ccc4c(c3)OCCO4)[nH]n2)c1`, which growth is on record?
Answer: Its growth is 47.8% (inactive).

Question: How did the growth turn out when `COc1ccc2c(c1)c(-c1nc(N)nnc1-c1c[nH]c3ccccc13)cn2C` was run?
Answer: Its growth is 48.4% (inactive).

Question: `CC1(C)CC[C@]23CC[C@]4(C)[C@H](CC[C@@H]5[C@@]6(C)CC[C@H](N)C(C)(C)[C@@H]6CC[C@]54C)[C@H]2[C@H]1OC3` was tested. Which growth did it give?
Answer: Its growth is 24.3% (inactive).

Question: How did the growth turn out when `Fc1cccc(Cl)c1/C=N/Nc1nc(N/N=C/c2c(F)cccc2Cl)nc(N2CCCCC2)n1` was run?
Answer: Its growth is 21.6% (inactive).

Question: Which growth does the source give for `Cc1ccccc1N1CCN(C2=C(Cl)C(=O)c3ncccc3C2=O)CC1` here?
Answer: Its growth is 99.6% (inactive).

Question: How did the growth turn out when `CC(=O)OC[C@@]12Oc3c(cccc3-c3ccc(O)c4c3O[C@]3(COC(C)=O)C(=C4O)C(=O)C[C@H](C)[C@@H]3OC(C)=O)C(O)=C1C(=O)C[C@H](C)[C@@H]2OC(C)=O` was run?
Answer: Its growth is 19.4% (inactive).

Question: For `COc1ccc(CC(C)=C(c2ccc(OCCN3CCCC3)cc2)c2ccc(OCCN3CCCC3)cc2)cc1`, which growth is on record?
Answer: The growth was -68.2% (active).

Question: For `CNC(=O)c1cc(N2CCc3cc(NC(=O)Nc4ccc(N5CCOCC5)c(C(F)(F)F)c4)ccc32)ccn1`, which growth is on record?
Answer: Its growth is 43.7% (inactive).

Question: Which growth does the source give for `CN(C)CC(=O)Nc1nc(-c2cccc(NS(=O)(=O)c3cccc4c(N(C)C)cccc34)c2)cs1` here?
Answer: Its growth is 80.1% (inactive).

Question: For `NCCNC(=O)c1cccc(COc2ccccc2NC(=O)c2cc(Cl)c(Cl)[nH]2)c1`, which growth is on record?
Answer: The growth was 98.6% (inactive).

Question: For `COc1cccc2c1C=CC1(O2)Oc2cccc(OC)c2C=C1C` (centres undefined), which growth is on record?
Answer: Its growth is 25.1% (inactive).

Question: Which growth does the source give for `COc1ccc(-c2c(C(N)=O)c(N)n(Cc3nc4ccccc4[nH]3)c(=O)c2C#N)c(OC)c1` here?
Answer: Its growth is 102% (inactive).

Question: How did the growth turn out when `NC1C2CCC1CN(c1cnc(C(=O)Nc3cc(F)cc4cccnc34)cn1)C2` (centres undefined) was run?
Answer: Its growth is 68.6% (inactive).

Question: For `COc1ccc2c(c1)c(-c1nnc(N)nc1-c1c[nH]c3ccc(F)cc13)cn2C`, which growth is on record?
Answer: Its growth is 50.7% (inactive).

Question: How did the growth turn out when `COc1ccc([C@H]2C(=O)N(c3cc(OC)c(OC)c(OC)c3)[C@@H]2c2ccc(OC)c(O)c2)cc1` was run?
Answer: Its growth is 21.6% (inactive).

Question: With `CCOC(=O)c1cnc2c(-c3ccc(Cl)c(Cl)c3)cnn2c1` as the molecule, how does the growth read?
Answer: Its growth is 96.4% (inactive).

Question: `Oc1[nH]c2ccc(Cl)cc2c1N=Nc1nc(N=Nc2c(O)[nH]c3ccc(Cl)cc23)nc(N2CCOCC2)n1` was tested. Which growth did it give?
Answer: Its growth is 101% (inactive).

Question: How did the growth turn out when `CCC1=Cc2c(OC)cccc2OC12C=Cc1c(OC)cccc1O2` (centres undefined) was run?
Answer: The growth was 25.3% (inactive).

Question: With `CCCC/C(=C\c1ccc(O)c(O)c1)C(=O)NC(Cc1ccccc1)C(=O)C(=O)NCCc1ccc(OC)cc1` (centres undefined) as the molecule, how does the growth read?
Answer: The growth was 103% (inactive).

Question: `CC/C(=C(/c1ccc(Cl)cc1)c1ccc(OCCN)cc1)c1ccccc1` was tested. Which growth did it give?
Answer: Its growth is 86.2% (inactive).

Question: Which growth does the source give for `Cc1ccc(S(=O)(=O)c2nc(-c3ccc(F)cc3)oc2S(C)(=O)=O)cc1` here?
Answer: Its growth is 96.4% (inactive).
